Reference: PMC5540273 (PLoS ONE, 2017)

Legend:
Conditions in all cases: concentration: 1 μM, replicates: in singlicate; n = 1
CHEK2 = test system: CHEK2
CIT = test system: CIT
CLK1 = test system: CLK1
CLK2 = test system: CLK2
CLK3 = test system: CLK3
CLK4 = test system: CLK4
CSF1R-autoinhibited = test system: CSF1R-autoinhibited
CSF1R = test system: CSF1R
CSK = test system: CSK
CSNK1A1L = test system: CSNK1A1L
CSNK1A1 = test system: CSNK1A1
CSNK1D = test system: CSNK1D
CSNK1E = test system: CSNK1E
CSNK1G1 = test system: CSNK1G1
CSNK1G2 = test system: CSNK1G2
CSNK1G3 = test system: CSNK1G3
CSNK2A1 = test system: CSNK2A1
CSNK2A2 = test system: CSNK2A2
CTK = test system: T1, CTK
T1 construct: gene MATK

DAPK1 = test system: DAPK1
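Note: KINOMEscan kinase panel screen.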

SMILES	%Inh (CHEK2) [%]	%Inh (CIT) [%]	%Inh (CLK1) [%]	%Inh (CLK2) [%]	%Inh (CLK3) [%]	%Inh (CLK4) [%]	%Inh (CSF1R-autoinhibited) [%]	%Inh (CSF1R) [%]	%Inh (CSK) [%]	%Inh (CSNK1A1L) [%]	%Inh (CSNK1A1) [%]	%Inh (CSNK1D) [%]	%Inh (CSNK1E) [%]	%Inh (CSNK1G1) [%]	%Inh (CSNK1G2) [%]	%Inh (CSNK1G3) [%]	%Inh (CSNK2A1) [%]	%Inh (CSNK2A2) [%]	%Inh (CTK) [%]	%Inh (DAPK1) [%]
COc1ccc(Nc2nccc(-c3cccc(NC(=O)c4cc5cc(F)ccc5[nH]4)c3)n2)cc1 [GSK1229782]	37	44	33	0	12	28	57	10	0	20	0	37	33	13	17	32	8	27	0	0
COc1ccccc1CNC(=O)c1cc(C(=O)c2ccccc2C)c[nH]1 [GSK364507]	0	9	17	0	0	9	0	11	0	20	0	28	20	15	0	9	0	100	0	0
Nc1nc(-c2nccs2)c(-c2ccnc3ccccc23)s1 [GW693542]	0	44	22	0	0	16	0	0	9	23	40	58	41	9	0	24	0	2	0	0
COc1cc2nccc(Nc3ccc(NC(=O)c4ccc(C)cc4)c(O)c3)c2cc1OC.Cl [GW440132]	11	11	37	0	87	14	15	18	0	9	0	2	45	0	0	30	0	0	0	0
Cc1cccc(-c2nc(C)cc(Nc3ccncc3)n2)n1 [GSK257997]	0	23	13	9	15	9	0	0	0	7	0	43	42	13	0	10	2	22	0	9
